Screening data: PubChem BioAssay, National Center for Advancing Translational Sciences (NCATS)
Most compounds without a hit are left out; they make up all but 8% or so of the library.
HT1080-NT tox: kills 2HG-producing HT-1080-NT fibrosarcoma cells. HT-1080-NT fibrosarcoma viability, CellTiter-Glo ATP luminescence, 48 h. Potency, µM (top dose mostly 46.1 µM), hits mostly cytotoxic. 360,000 compounds, 1.6% hits;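 also: NT is the 2HG producing partner of a matched IDH1 knockdown line; nearly all actives have a fitted effect of over 55% in size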
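HT-1080-NT; 750 cells/well; 5% FBS RPMI; 48 h compound, 37 degrees C; CellTiter-Glo luminescence; curve fitting and curve-class assignment.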
MCF10A rerep: inducers of DNA re-replication in MCF 10A breast cells; 350,000 compounds, 2.9% hits; MCF 10A DNA re-replication, Hoechst nuclear intensity, 48 h; Potency, µM (highest dose often 46.1 µM), actives largely listed as activators; also: nearly all actives have a fitted effect of over 50% in size
HT1080 IDH1KD tx: HT-1080 IDH1 knockdown cell toxicity (counter line); HT-1080 IDH1 knockdown viability, ATP luminescence, 48 h; Potency, µM (series often up to 46.1 µM), usual class: cytotoxic; 360,000 compounds, 2% hits; AID 686971
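After a 2 h attachment period, IDH1KD HT-1080 cells took pin-transferred compound for 48 h at 37 °C; ATP-based luminescence after 10 min room-temperature reagent incubation reported viability.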
KB-V1 cytotox: KB-V1 MDR subline cytotoxicity; KB-V1 MDR cells viability, CellTiter-Glo, 72 h; Potency, µM (titrated, usually from 46.1 µM), hits mostly cytotoxic; 400,000 compounds, 3.4% hits; also: nearly all actives have a fitted effect of over 60% in size
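Compound-treated KB-V1 multidrug-resistant cells, 72 h, 37 degrees C; viability by CellTiter-Glo. Fitted qHTS curves give the values.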
KB-3-1 tox: KB-3-1 parental cell cytotoxicity. KB-3-1 viability, CellTiter-Glo ATP luminescence, 72 h. Potency, µM (series often up to 46.1 µM), actives largely listed as cytotoxic. 400,000 compounds, 1.4% hits; also: nearly all actives have a fitted effect of over 60% in size
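KB-3-1 parental drug-naive adenocarcinoma cells in DMEM/10% FBS, incubated 72 h at 37 C with pin-transferred compounds across a concentration series. Viability by CellTiter-Glo luminescence; concentration-response curves fitted after normalization.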
SW480 rerep: DNA re-replication induction in SW480 cells | Potency, µM (highest dose often 46.1 µM), usual class: activators | SW480 DNA re-replication, Hoechst DNA content imaging, 48 h | 340,000 compounds, 1.8% hits | AID 624297; also: nearly all actives have a fitted effect of over 55% in size
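Cells (250 per well) received 23 nL compound or DMSO by pin tool and were kept 48 hr at 37 C, 5% CO2. Nuclei were then stained with Hoechst for 40 min and scanned for DNA content.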
Each line names hits and unclear results; the compound was inactive in the other large screens; ! = not active in a repeat. Calls follow the shape of the dose curve; as a rule, active = well fitted curve in the direction sought with a large enough effect; inconclusive = small, poorly fitted or top-dose-only effect, or another doubt; inactive = no such curve, though single readings can be large; an effect the other way counts as inactive or inconclusive.

COC(=O)c1ccc(NC(=O)c2nc(S(=O)(=O)Cc3cccc(C)c3)ncc2Cl)cc1	HT1080-NT tox 12µM, HT1080 IDH1KD tx 21µM, KB-V1 cytotox 9.2µM, KB-3-1 tox 15µM, SW480 rerep inconclusive
Cc1ccc(Sc2c(C#N)c(-c3ccccc3)nn2C)cc1	HT1080-NT tox inconclusive, MCF10A rerep 6.51µM, HT1080 IDH1KD tx inconclusive, SW480 rerep inconclusive
CCn1cc(C(=O)NCCC(C)C)c(=O)c2cc(S(=O)(=O)N(C)C3CCCCC3)ccc21	none (no result: HT1080-NT tox, MCF10A rerep, HT1080 IDH1KD tx, SW480 rerep)
CCOC(=O)N/N=C\c1cccc(OC)c1	none
CC/C(=C(\c1ccccc1)c1ccc(OCCN(C)C)cc1)c1ccccc1	HT1080-NT tox 16.4µM, MCF10A rerep inconclusive, HT1080 IDH1KD tx inconclusive, KB-V1 cytotox inconclusive, SW480 rerep 1.3µM!
COC(=O)c1sccc1-c1ccc(C(=O)Nc2cccnc2)o1	MCF10A rerep inconclusive, KB-V1 cytotox 5.8µM
COCCNC(=O)/C(C#N)=C/c1c(N2CCN(c3ccccc3)CC2)nc2ccccn2c1=O	none
Cc1nn(CCCC(=O)Nc2ccccc2C(F)(F)F)c(=O)c2nn(-c3ccccc3)c(C)c12	none (no result: HT1080-NT tox, MCF10A rerep, HT1080 IDH1KD tx, SW480 rerep)
COc1cc(C(=O)NC2=NCCS2)ccc1OCc1c(C)noc1C	MCF10A rerep inconclusive
Cc1ccc(S(=O)(=O)n2ccc3c(OCCOCCNCc4ccc(F)cc4)cccc32)cc1	HT1080-NT tox 16.4µM, MCF10A rerep inconclusive, HT1080 IDH1KD tx 20.6µM, KB-V1 cytotox inconclusive, KB-3-1 tox inconclusive
Cc1ccc(C)c(NC(=O)c2ccccc2O)c1	HT1080-NT tox inconclusive, MCF10A rerep inconclusive, HT1080 IDH1KD tx inconclusive, KB-3-1 tox inconclusive, SW480 rerep inconclusive
Cn1c(=N)n(CC(=O)c2cccs2)c2ccccc21	none
O=C(c1cccc(-c2cncc3nccn23)c1)N1CCOCC1	none (no result: MCF10A rerep, SW480 rerep)
Cc1cc(C(=O)CSc2ncn[nH]2)c(C)n1-c1cccc(S(=O)(=O)N2CCOCC2)c1	KB-V1 cytotox inconclusive
Cc1cc(C)cc(NC(=O)Cn2nnc(C(=O)NCc3ccc(F)cc3)c2N)c1	MCF10A rerep inconclusive, SW480 rerep 29µM
Cn1c(O)c(/C=N/NC(=O)c2cc3ccccc3cc2O)c2ccccc21	HT1080-NT tox 16.4µM, MCF10A rerep 20.6µM, HT1080 IDH1KD tx inconclusive, KB-3-1 tox inconclusive, SW480 rerep inconclusive
CCc1nc2ccc(C(=O)NCC3CCCCC3)cn2c1N(CCC(C)C)CCN(C)C	HT1080-NT tox 18µM, HT1080 IDH1KD tx 16µM (no result: MCF10A rerep, SW480 rerep)
O=C(COC(=O)/C=C/c1ccccc1)NC(=O)NC1CCCCC1	none
Cn1c(SCC(=O)Nc2cccc(Br)c2)nnc1-c1cc2ccccc2o1	KB-V1 cytotox 16µM
COc1ccccc1/C=N/NC(=O)c1nnn(-c2nonc2N)c1-c1ccccc1	none
Nc1nonc1-n1nnc(C(=O)N/N=C/c2ccc(OCc3ccc(F)cc3)cc2)c1COc1ccccc1	HT1080-NT tox 18µM, MCF10A rerep inconclusive, HT1080 IDH1KD tx inconclusive, SW480 rerep 15µM
Cc1cccc(-c2noc(CCC(=O)Nc3ccccc3)n2)c1	none
CCC(=O)Nc1cccc(C2=NN(c3ccccc3)C(c3ccc(OC)cc3)C2)c1 (configuration not stated)	MCF10A rerep inconclusive, SW480 rerep 18µM
O=C(c1ccc2c(c1)OCO2)N1CCN(c2cccc(C(F)(F)F)c2)CC1	HT1080-NT tox 18µM, MCF10A rerep 12µM, HT1080 IDH1KD tx inconclusive, KB-V1 cytotox 16µM, KB-3-1 tox 13µM, SW480 rerep inconclusive
COc1ccc(S(=O)(=O)Nc2ccccc2C(=O)N2CCCCC2)cc1C	KB-V1 cytotox inconclusive, KB-3-1 tox inconclusive, SW480 rerep inconclusive
CCOC(=O)N1CCN(c2c(-c3ccccc3)c3cc(Cl)ccc3[nH]c2=O)CC1	KB-V1 cytotox 9.2µM, KB-3-1 tox inconclusive
CCOC(=O)c1ccc(NC(=O)c2ccc(C)c(S(=O)(=O)N3CCOCC3)c2)cc1	HT1080-NT tox inconclusive, MCF10A rerep inconclusive, HT1080 IDH1KD tx inconclusive, KB-V1 cytotox inconclusive, KB-3-1 tox inconclusive
COC(=O)CN1C(=O)C2(C(C#N)=C(N)Oc3cc(C)oc(=O)c32)c2ccccc21 (configuration not stated)	none
CC(C)Oc1ccc(CN2CCC2(C)C(=O)NCc2cccc3ccccc23)cc1 (configuration not stated)	HT1080-NT tox 18µM, HT1080 IDH1KD tx inconclusive, KB-V1 cytotox inconclusive, KB-3-1 tox inconclusive (no result: MCF10A rerep, SW480 rerep)
CCOC(=O)C1CCCN(CCC(=O)Nc2ccc(F)c(F)c2)C1 (configuration not stated)	none
Cc1ccc(Nc2nnc(SC(C)C(=O)NCC3CCCO3)s2)cc1C (configuration not stated)	KB-V1 cytotox inconclusive
CN(C)CCn1c2c(c(SCC(=O)Nc3cccc4ccccc34)nc1=O)CCCC2	SW480 rerep 0.581µM
O=C1NCC(=O)N2C(c3ccccc3)c3[nH]c4ccccc4c3C[C@@H]12 (some centres not stated)	none
COc1ccc2c(c1)sc1ncc(C(=O)NCc3ccccc3F)c(=O)n12	none (no result: HT1080-NT tox, MCF10A rerep, HT1080 IDH1KD tx, SW480 rerep)
CCN1CC=C2C(C#N)=C(N)C(C#N)(C#N)C(c3cc(Cl)ccc3Cl)C2C1 (configuration not stated)	MCF10A rerep 16.4µM, HT1080 IDH1KD tx inconclusive
Cc1ccc(OCC(=O)NNc2c3ccccc3nc3ccccc23)cc1	MCF10A rerep inconclusive, KB-V1 cytotox 18µM (no result: SW480 rerep)
O=C(NC12CC3CC(CC(C3)C1)C2)c1cccnc1	none
O=C1C2CCCCN2C(=O)N1CCCCN1CCN(c2cccc(C(F)(F)F)c2)CC1 (configuration not stated)	MCF10A rerep inconclusive
Cc1cccn2c(=O)c3cc(C(N)=S)c(=N)n(CCCN4CCOCC4)c3nc12	MCF10A rerep inconclusive, SW480 rerep 8.2µM
CN1CCN(c2ccc([N+](=O)[O-])cc2C(=O)N2CCCCC2)CC1	none
C=CCC[C@@H](Cc1ccc(F)cc1)C(=O)OC[C@@H](Cc1c[nH]c2ccccc12)NC(=O)[C@H](CC=C)CC(=O)N(CCO)Cc1ccccc1	HT1080-NT tox 16µM, MCF10A rerep 23µM, HT1080 IDH1KD tx inconclusive, KB-V1 cytotox 21µM, KB-3-1 tox inconclusive, SW480 rerep inconclusive
Cc1cc(S(=O)(=O)Nc2cc3c(cc2NCc2ccccc2)n(C)c(=O)n3C)ccc1F	KB-V1 cytotox 21µM (no result: HT1080-NT tox, MCF10A rerep, HT1080 IDH1KD tx, SW480 rerep)
O=C(NCc1ccc(Cl)cc1)C(=O)NCC1OCCN1S(=O)(=O)c1cc(F)ccc1F (configuration not stated)	SW480 rerep inconclusive (no result: KB-V1 cytotox, KB-3-1 tox)
[O-][n+]1c2c(nn1-c1ccccc1Cl)-c1nonc1CC2	none
Cc1ccc(S(=O)(=O)n2ccc3c(OCCOCCSCC(NC(=O)OC(C)(C)C)C(=O)O)cccc32)cc1 (configuration not stated)	MCF10A rerep inconclusive, KB-V1 cytotox inconclusive
CC(C)(C)S(=O)N1Cc2cc(C(=O)N3CCOCC3)nc(-c3cccc(Br)c3)c2[C@H]1CCO (some centres not stated)	none (no result: MCF10A rerep, SW480 rerep)
COC1=C(OC)C(=O)C(Sc2ccc3ccccc3c2)=CC1=O	HT1080-NT tox inconclusive, MCF10A rerep 5.8µM, HT1080 IDH1KD tx 16µM, KB-V1 cytotox 2.6µM, KB-3-1 tox inconclusive, SW480 rerep 18µM
Cc1cc(C(=O)CSc2nnnn2C)c(C)n1-c1ccc2c(c1)OCCO2	MCF10A rerep inconclusive, KB-V1 cytotox 21µM
O=C(Nc1cc(S(=O)(=O)N2CCOCC2)ccc1Cl)c1cc([N+](=O)[O-])ccc1Cl	HT1080-NT tox 9.2µM, HT1080 IDH1KD tx 21µM, KB-V1 cytotox inconclusive, KB-3-1 tox inconclusive, SW480 rerep 12µM
CCC(=O)c1ccccc1OCCSc1nc(C)cc(=O)[nH]1	KB-V1 cytotox 14.6µM
CC(C)CCNC(=O)C(c1ccncc1)N(C(=O)Cn1nnc(-c2ccc(F)cc2)n1)c1ccccc1F (configuration not stated)	none
